Screens deposited in PubChem BioAssay by National Center for Advancing Translational Sciences (NCATS).
TDP1 inh = blocks human tyrosyl-DNA phosphodiesterase 1; Q9NUW8; recombinant TDP1, AlphaScreen DNA substrate cleavage; Potency, µM (series often up to 130 µM), without a hit: top-dose activity change, negative = inhibition, usual class: inhibitors; 0.28% of 350,000 active; also: % is scaled to controls: 0 for no effect and ±100 for the full control effect; nearly all actives have a fitted effect of over 40% in size
Target sequence (Q9NUW8 whole entry, looked up): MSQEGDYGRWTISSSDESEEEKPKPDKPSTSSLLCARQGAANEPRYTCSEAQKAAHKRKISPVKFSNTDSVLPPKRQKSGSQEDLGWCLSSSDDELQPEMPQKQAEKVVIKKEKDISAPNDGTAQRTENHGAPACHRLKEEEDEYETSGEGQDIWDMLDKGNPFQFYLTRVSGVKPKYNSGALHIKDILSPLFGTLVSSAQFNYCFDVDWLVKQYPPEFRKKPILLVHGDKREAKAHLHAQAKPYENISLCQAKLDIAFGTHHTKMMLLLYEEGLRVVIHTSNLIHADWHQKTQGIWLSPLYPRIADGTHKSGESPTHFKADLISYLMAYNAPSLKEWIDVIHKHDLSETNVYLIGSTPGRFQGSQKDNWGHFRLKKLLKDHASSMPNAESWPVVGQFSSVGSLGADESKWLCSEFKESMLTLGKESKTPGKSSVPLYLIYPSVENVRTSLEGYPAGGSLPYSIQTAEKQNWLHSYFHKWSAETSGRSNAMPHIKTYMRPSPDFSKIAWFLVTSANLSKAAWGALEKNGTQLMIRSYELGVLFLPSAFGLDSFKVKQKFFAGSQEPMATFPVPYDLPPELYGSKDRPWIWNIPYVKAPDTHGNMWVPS
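AlphaScreen read-out: signal falls as enzyme removes the 3' tyrosine-FITC from a 5'-biotinylated DNA oligo (15 nM, 5 min, RT). Enzyme was E. coli-made recombinant Tdp1 at 1 nM, exposed to compound for 15 min beforehand; beads 10 ug/ml, 10 min.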
DT40 TDP1 no CPT = qHTS for Inhibitors of human tyrosyl-DNA phosphodiesterase 1 (TDP1): qHTS in cells in absence of CPT | DT40 Tdp1-/- hTDP1 cells, no CPT, ATP luminescence, 48 h | Potency, µM (top dose mostly 46.2 µM), for the others: top-dose activity change, negative = growth inhibition, actives largely listed as inhibitors | 15% of 420,000 active | AID 686978, 2013; also: % is scaled to controls: 0 for no effect and ±100 for the full control effect; nearly all actives have a fitted effect of over 55% in size
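A cellular qHTS used chicken DT40 cells lacking endogenous Tdp1 but carrying stably transfected human TDP1. Compounds were applied without camptothecin, and cell growth kinetics were judged by ATP-dependent luminescence after ≥48 hr.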
TDP1 cell CPT = DT40-hTDP1 cell growth loss with CPT; chicken DT40 Tdp1-/-;hTDP1 cells + 20 nM CPT, ATP luminescence, 48 h; Potency, µM (titrated, usually from 46.2 µM), without a hit: at the top dose activity change, negative = growth inhibition, most hits filed as inhibitors; 12% of 420,000 active; also: % is scaled to controls: 0 for no effect and ±100 for the full control effect; nearly all actives have a fitted effect of over 55% in size
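Chicken DT40 Tdp1-/- cells complemented with human TDP1, 400 cells/well, exposed to compounds plus 20 nM camptothecin for at least 48 h at 37 C; viability read as ATP content by CellTiter-Glo luminescence.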
ClpP mod = qHTS Assay for Activators of ClpP. purified B. subtilis ClpP, FRET peptide cleavage, 20 min. Potency, µM (highest dose often 57.5 µM), inactives show at the highest dose activity change, negative = active. 1.9% of 340,000 active; active = well fitted falling curve with a large enough effect; inconclusive = small, poorly fitted or top-dose-only effect; inactive = no such curve, though single readings can be large or run the other way; also: the source files actives as falling curves though it sought activators and does not explain the sign; nearly all actives have a fitted effect of over 65% in size
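Purified B. subtilis ClpP, 10 microg/mL final in Tris/HCl pH8 with KCl, BSA, glycerol and Tween-20, cleaved an Abz/nitrotyrosine-quenched decapeptide. Fluorescence (ex 320, em 430) was read at 0 and 20 min at room temperature. Delta was normalized to 5.8 microM ADEP and DMSO/no-enzyme controls.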
Numbers without * were called inactive; ? = inconclusive; nt = no result shown. Sampled rows, rich in hits. Any-hit rate of the full collection: about 17%. Unless noted, calls follow the shape of the dose curve; as a rule, active = well fitted curve in the direction sought with a large enough effect; inconclusive = small, poorly fitted or top-dose-only effect, or another doubt; inactive = no such curve, though single readings can be large; an effect the other way counts as inactive or inconclusive. Potency is read from the fitted curve at half-maximal effect.

SMILES | TDP1 inh | DT40 TDP1 no CPT | TDP1 cell CPT | ClpP mod
Clc1ccc2c(Cl)cc[n+](CCC3CCCCC3)c2c1 | nt | ? | ? | -5.7%
CN(C)c1ncc2nc(-c3ccccc3)c(=O)n(C[C@H]3CCCO3)c2n1 | nt | 4.8% | 5.9% | nt
CCOc1ccc(S(=O)(=O)N2CCN(C(=O)c3cc(-c4ccccc4)nn3-c3ccccc3)CC2)cc1 | 5.5% | ? | ? | -5.0%
O=C1NCCc2c1[nH]c1ccccc21 | 1.4% | -4.9% | -0.6% | 25.1µM*
O=C1C=C(c2cccc3c2Oc2ccccc2S3)C[C@@H](c2ccc(Cl)cc2)C1 | 0.6% | ? | ? | -1.4%
CCOC(=O)c1c(C)c(C(=O)Nc2ccc(N(C)C)cc2)c(C)n1CC | 2.0% | 4.61µM* | 7.31µM* | -0.6%
COc1ccc(S(=O)(=O)Nc2ccc3oc(C)c(C(=O)O)c3c2)cc1 | 1.0% | -0.6% | 4.3% | -2.1%
Cc1cccc(Cn2c(O)c(N=NC(=S)Nc3ccccc3F)c3ccccc32)c1 | 10.8% | 7.31µM* | 7.31µM* | 2.2%
Cc1nc2c(-c3ccc(F)cc3)c(C)[nH]n2c(=O)c1Cl | nt | ? | ? | 3.2%
COc1ccc(S(=O)(=O)N2CCC(C(=O)NN3CCCCC3)CC2)cc1 | nt | -2.6% | 2.2% | -2.1%
CCNC(=O)C(=O)Nc1cc2c3c(c1)CCN3C(=O)CC2 | 0.3% | -3.8% | -3.9% | 1.3%
COc1ccc2ccccc2c1CN1CCc2nnc(CNC(=O)c3cccc(F)c3)n2CC1 | nt | -23.6% | 11.6% | nt
Cc1ccc(-c2nc(CNC(=O)Nc3ccccc3)c(C)o2)cc1 | -1.2% | ? | ? | -28.7%
CN(C)c1ncc2nc(-c3cc(F)cc(F)c3)c(=O)n(-c3ccccc3)c2n1 | nt | 11.9% | 9.3% | nt
O=c1[nH]c2cc3c(cc2cc1CN(Cc1ccccc1)Cc1nnnn1Cc1ccco1)OCCO3 | 6.2% | ? | ? | -15.6%
COc1ccccc1/C=C/C(=O)OCCN1C(=O)c2ccccc2C1=O | nt | -8.0% | 6.2% | -16.3%
COc1ccc(-c2ccc3c(c2)S(=O)(=O)c2cccc(C(=O)NCCOc4ccccc4)c2C3=O)cc1OC | -0.2% | ? | 18.4µM* | -2.4%
OC(Cc1ccccc1Br)c1ncc(-c2cccc(C(F)(F)F)c2)[nH]1 (stereo unspecified) | nt | 16.4µM* | 23.1µM* | -3.7%
O=C(Cn1cc(SCc2ccc(F)cc2)c2ccccc21)N1CCCCC1 | -2.6% | 16.4µM* | 16.4µM* | 0.4%
O=C(NCC1CC1)c1cccc2c1C(=O)c1ccc(-c3ccc(OC(F)(F)F)cc3)cc1S2(=O)=O | 1.3% | 23.1µM* | 13µM* | -2.0%
Cc1cccc(NC(=O)C(C)Sc2nc3ccccc3c(=O)n2CCCN2CCOCC2)c1 (stereo unspecified) | 3.3% | -21.5% | 23.1µM* | 1.1%
CN1CCN(C(=O)c2ccc(CSc3ccc(Cl)cc3)cc2)CC1 | 0.0% | 23.1µM* | 20.6µM* | ?
c1ccc2c(N3CCCC3)nc(-c3ccncc3)nc2c1 | 2.9% | 18.4µM* | ? | -7.5%
CCN(CC)c1nc(-c2ccccn2)nc(-c2ccccc2)c1C#N | 6.0% | 3.26µM* | 18.4µM* | nt
CC(C)c1ccc(C(N)=S)cc1 | 4.8% | 25.9µM* | -0.3% | 0.6%
COC(=O)c1cc(-c2ccc(C)o2)nc2ccccc12 | nt | 14.6µM* | 7.31µM* | -1.3%
COc1ccc(C(=O)NCCN2C(=O)S/C(=C\c3cccnc3)C2=O)c(OC)c1OC | 5.8% | ? | ? | -0.9%
COc1c(Cl)c(=O)oc2ccc(Cl)cc12 | nt | -1.6% | -14.2% | -15.1%
Brc1ccc(-c2nc3ncccn3c2NC2CCCCC2)o1 | 2.8% | ? | 16.4µM* | -2.9%
COc1cc(/C=C/C(=O)OC2CC3CCC2(C)C3(C)C)ccc1O (stereo unspecified) | nt | 16.4µM* | 18.4µM* | ?
